Reference: PubChem BioAssay AID1159580 (chemical genetic matrix, 2015)
About 2,000 (36%) of roughly 5,500 compounds were called active. Another 18% or so got no clear call; they are omitted. Cut-off read from the data, not from the text of the source: active = normalized growth mostly below about 0.91 (no sharp cut-off); inconclusive = no clear call, values can overlap the other calls; inactive = mostly above about 0.92. Some of the results follow.

Experiment: chemical genetic growth profiling, strain panel (AID 1159580);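 note: tested at 20 µM; growth read once vehicle control cultures reached saturation at 30 °C; 1 = growth at the plate median or of vehicle wells; lower values mean less growth of the strain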
Settings: S. cerevisiae deletion strains, growth OD
[1] = locus YAL040C, strain CLN3, hits give low values
[2] = locus YCL061C, strain MRC1 (second series), hits give low values
[3] = locus YDR150W, strain NUM1, hits give low values
[4] = locus YDR363W, strain ESC2, hits give low values
[5] = locus YER002W, strain NOP16, hits give low values
[6] = locus YMR307W, strain GAS1, hits give low values
[7] = locus YNL175C, strain NOP13, hits give low values
[8] = locus YNL197C, strain WHI3, hits give low values
[9] = locus YNL224C, strain SQS1, hits give low values
[10] = locus YOR083W, strain WHI5 (second series), hits give low values
[11] = locus YPL055C, strain LGE1, hits give low values

Measured: normalized growth

N[C@H](CO)C(=O)O
inactive: locus YAL013W, strain DEP1, hits give low values 1.03 | [1] 1.01 | [2] 1 | [3] 1 | [4] 1.03 | [5] 0.986 | locus YJR075W, strain HOC1, hits give low values 1.01 | [6] 1 | locus YNL128W, strain TEP1, hits give low values 0.999 | [7] 0.995 | [8] 0.999 | [9] 0.997 | locus YNL322C, strain KRE1, hits give low values 1 | [10] 0.996 | [11] 1.02

COC(=O)[C@@H](N)Cc1ccc(O)c(O)c1
inactive: [1] 1.03 | [2] 0.971 | [3] 0.958 | [4] 1 | [5] 1 | [6] 0.995 | [7] 1 | [8] 0.984 | [9] 1 | [10] 0.993 | [11] 0.971 | locus YPL241C, strain CIN2, hits give low values 1.01
